# Experimental data published in the supplement of paper PMC3484114.
# ± gives the standard deviation.
# System: OVCAR-3-derived ovarian cancer stem-like cells (spheroids)
# Test: cell growth relative to untreated control; higher = more growth (less inhibition)
# Details: 2.29 µM; 96 h
# Method in brief: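 Stem-like cells derived from OVCAR-3 spheroids were dissociated with trypsin and seeded at 50,000 cells/mL in stem cell medium in ultra-low attachment 96-well plates, then preincubated for 24 h. Each compound was added at 2.29 uM to 4 replicate wells and left for 96 h at 37°C, 5% CO2. Viability came from TOX8 resazurin fluorescence (ex 560/em 590 nm) read after 4 h. Percent growth was expressed relative to untreated wells, after blank subtraction and removal of outliers by the Grubbs test.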
row,SMILES,cell growth [%]
1,COc1ccc2[nH]c3c(C)c4ccncc4c(C)c3c2c1,65.8 ± 11
2,COC1OC(COCc2ccc(Cl)cc2)C(OCc2ccc(Cl)cc2)C1O (centres undefined),110 ± 26
3,NC(=O)NO,107 ± 15
4,CC(C)(C)c1ccc(OC2CCO2)cc1 (centres undefined),89.3 ± 19
5,O=C(c1nc2ccc(Cl)cc2[nH]c1=O)C(O)c1ccc2c(c1)OCO2 (centres undefined),109 ± 61
6,S=C(Nc1ccccc1)N(/N=C/C=C/c1ccccc1)c1nnc(-c2ccccc2)c(-c2ccccc2)n1,132 ± 57
7,CCCCOCc1cc(CN2CCN(C)CC2)c(O)c2ncccc12,85.3 ± 33
8,N#CC1=C(N)Oc2c(ccc3cccnc23)C1c1ccccc1 (centres undefined),57.8 ± 17
9,COc1ccc(OC)c2nc3c(C(=O)NCCN(C)C)cccc3nc12,119 ± 27
10,NCCCNCCCCNCCCN,141 ± 34
11,C[C@H](CN1CC(=O)NC(=O)C1)N1CC(=O)NC(=O)C1,131 ± 20
12,O=[N+]([O-])c1cc(C(F)(F)F)cc([N+](=O)[O-])c1CCl,38.4 ± 11
13,Oc1cc(-n2cccn2)c(O)cc1-n1cccn1,103 ± 13
14,C=C1CC(Cn2cc(Br)c(=O)[nH]c2=O)(c2ccc(-c3ccccc3)cc2)OC1=O (centres undefined),57.1 ± 20
15,Nc1ccc(N)c2c1C(=O)c1ccccc1C2=O,97.9 ± 12
16,CCN(CC)CCOC(=O)Cc1cccc2c(=O)cc(-c3ccccc3)oc12,91.6 ± 23
17,CCN1/C(=C\C(C)=C\c2sc3ccccc3[n+]2CC)Sc2ccccc21,31.4 ± 6.9
18,O=C1C=Cc2ncccc2C1=O,97.9 ± 16
19,CS(=O)(=O)OCCCCOS(C)(=O)=O,121 ± 16
20,Cc1ccc2[c](c1)[Sn]([c]1ccccc1)([c]1ccccc1)[c]1cc(C)ccc1N2C,87.8 ± 12
21,CCOC(=O)C1=C(O)CSC1=Nc1ccc(N=C2SCC(O)=C2C(=O)OCC)cc1,108 ± 30
22,C=C1C(=O)OCC2C(C(=O)O)=CC3C(C)C(C)=CC123 (centres undefined),76.4 ± 10
23,COC(=O)c1[nH]c(=S)[nH]c(=O)c1-c1ccc(Cl)cc1,37.8 ± 14
24,N#CC(=C1C=CC(=NO)C=C1)c1ccc(Cl)cc1,91.1 ± 17
